Test results taken from PubChem BioAssay AID435019 (Southern Research Specialized Biocontainment Screening …, 2010).
Hit rate of the full screen: of about 2,300 compounds, about 1,200 (52%) were called active. So high a share suggests a set chosen from earlier hits. Some of the results follow. Results with a measured potency or affinity are listed apart. A number with no mark means an inactive call. The rule behind the calls is not given here.

Experiment: mammalian cell cytotoxicity, dose response, cytotoxicity control for M. tuberculosis inhibitor project (AID 435019);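 note: 0% = background wells and 100% = vehicle-treated cells; lower values mean fewer viable cells so more cytotoxicity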
Conditions: cytotoxicity counter-screen; series mostly up to 40 µM; viability: at the top concentration

Row | SMILES | viability [%]
1 | CCOC(=O)COc1ccc2c(c1)C(=O)CC(C)(c1cccnc1)O2 (centres undefined) | 102
2 | Nc1ccc2oc(-c3cccs3)nc2c1 | 95.4
3 | CCOC(=O)c1ccc(N=C(CC)c2c(O)n(C)c(=O)n(C)c2=O)cc1 | 90.3
4 | C=CCc1cc(C)ccc1OCCCC(C(=O)OCC)C(=O)OCC | 97.1
5 | COc1cc(C)ccc1OCCOc1c(C)cc(Cl)cc1Cl | 86.2
6 | C[Se]C[C@@H](N)C(=O)O | 101
7 | Cc1nc2sccn2c1-c1nc(-c2cc3ccccc3o2)cs1 | 86.8
8 | Cc1ccc(NC(=O)COC(=O)CCc2c[nH]c3ccccc23)cc1[N+](=O)[O-] | 92.4
9 | C[C@@H]1CN([C@H](C)CO)C(=O)c2cc(NC(=O)Nc3ccc(C(F)(F)F)cc3)ccc2O[C@H]1CN(C)S(=O)(=O)c1cccs1 | 91.9
10 | CCOC(=O)CSc1cc(=O)n(C)c2cc(Cl)ccc12 | 96.9
11 | O=C(CSc1nc2ccccc2[nH]1)N1c2ccccc2Sc2ccccc21 | 81.8
12 | O=c1cc(O)c2sc3nc(-c4cccnc4)cc(C(F)(F)F)c3c2[nH]1 | 92.6
13 | CC(C)c1ccc(-c2nn(-c3ccccc3)cc2C(=O)NCC2CCCO2)cc1 (centres undefined) | 86.4
14 | COc1ccc(-c2cn3cc([N+](=O)[O-])ccc3n2)cc1OC | 96.1
15 | C=CCOc1ccc(/C=N/O)cc1Cl | 84.8
16 | Cc1ccc(/C=C/S(=O)(=O)NCC(=O)OCC(=O)Nc2c(F)cccc2F)cc1 | 91.2
17 | O=C(Nc1cccc(Cl)c1)N1CCN(C/C=C/c2ccccc2)CC1 | 84.9
18 | CC1(C)c2cc(Cl)ccc2-n2c1cc(O)c(-c1ccccc1)c2=O | 88.4
19 | O=c1[nH]c(CSc2cccc[n+]2[O-])nc2ccccc12 | 93.4
20 | O=C(OCc1ccccc1)/C(=C(\O)c1ccccc1Br)c1ccc(-c2ccccc2)cn1 | 89.2
21 | CCCc1cc(=O)[nH]c(SCC(=O)N2CCCC2=O)n1 | 95.3
22 | Cc1nc2ccc(OC(=O)c3ccccc3)cc2s1 | 86.3
23 | Clc1ccc(-c2ccc(C=Nc3ccc(N4CCOCC4)cc3)o2)c(Cl)c1 | 95.9
24 | O=C(CSc1nc2ccccc2nc1N1CCOCC1)N1CCN(c2ccccc2)CC1 | 89.7
25 | CC(C)OC(=O)CSc1nc2ccccc2s1 | 95.2
26 | C1=C(c2c[nH]c3ccccc23)CCNC1 | 88.5
27 | COc1ccc(N2CN=C3SCC(=O)N3C2)cc1 | 99.6

Row | SMILES | viability [%]
28 | Nc1ccc(CCc2ccc(N)cc2)cc1 | 93.5
29 | CCn1nnc(-c2ccc(N)cc2)n1 | 94.1
30 | Cc1cc2cc(CNC(=O)NC3CCCCC3)ccc2[nH]1 | 89
31 | O=C(/C=C/c1ncc(C(F)(F)F)cc1Cl)OCc1ccccc1 | 100
32 | Cc1ccc(-c2nnc(NCc3nc4ccccc4[nH]3)c3ccccc23)cc1S(=O)(=O)N1CCCCC1 | 81.5
33 | Cc1ccc(NC(=O)COc2ccc(-n3ccnc3)cc2)cc1Cl | 98
34 | CCNCC(=O)N1c2ccccc2CCc2ccc(NC(=O)OC(C)C)cc21 | 82.4
35 | CCc1c(C)sc(NC(=S)N2CCN(CC)CC2)c1C(=O)OC | 83.2
36 | COC(=O)c1c(NC(=O)C(=O)N2CCCC2)sc2c1CC(C)(C)OC2 | 89.7
37 | Cc1ccc(N=Nc2c(C)[nH]n(C(N)=S)c2=O)cc1 | 83.6
38 | O=C1NCCC/C1=N\Nc1ccc(Br)cc1 | 94.1
39 | COC(=O)CNC(=O)CSc1nc2sc(-c3ccccc3)cc2c(=O)n1-c1ccccc1 | 90.4
40 | Cc1ccc(NC(=O)c2sccc2-n2cccc2)c(C)c1 | 93.2
41 | CCCCCCCCCCOC(=O)Cn1c(COc2ccc(Cl)cc2)[n+](C)c2ccccc21 | 93.5
42 | Nc1nonc1C(=O)NCCNCc1c(OCc2ccccc2F)ccc2ccccc12 | 94
43 | Cn1ccnc1C(O)c1cc(C(C)(C)C)c(O)c(C(C)(C)C)c1 (centres undefined) | 89
44 | C(=N\Nc1nc(-c2ccccc2)cs1)/c1ccncc1 | 88.6
45 | Cc1cccc(NC(=O)CCSc2nnc(Cc3ccccc3)o2)c1 | 99.5
46 | COC(=O)c1cccc(OC(N)=O)c1 | 97.2
47 | c1ccc(Cn2c3ccccc3c3nnc(SCCN4CCCCC4)nc32)cc1 | 88.8
48 | CC(=O)c1c(C)n(C)c2ccc(OC(=O)c3ccc([N+](=O)[O-])cc3)cc12 | 93.6
49 | COC(=O)CSc1ncnc2c1cnn2-c1ccc(C)cc1C | 97.7
50 | CCc1n[nH]c(=S)n1/N=C/c1ccc(-c2ccc(Br)cc2)o1 | 85.9
51 | NC(=S)N/N=C/c1ccc(-c2ccccc2)o1 | 95.2
52 | CCOC(=O)c1ccc(-c2c(-c3ccc4c(c3)OCO4)noc2C)cc1F | 85.7
53 | Cc1onc(-c2ccccc2Cl)c1C(=O)Oc1cccc2cccnc12 | 84.4
54 | O=c1c(C=Nc2ccc(Oc3ccccc3)cc2)c[nH]n1-c1cccc(Cl)n1 | 94.6
